Screening results deposited in PubChem BioAssay by National Center for Advancing Translational Sciences (NCATS).
Sampled rows, rich in hits. Any-hit rate of the full collection: about 3.8%.
ATXN2 expr inh = ATXN2 expression inhibition. HEK-293 ATXN2-luciferase reporter, luminescence, 24 h. Potency, µM (doses to about 57 µM), actives largely listed as inhibitors. actives 0.72% (n = 360,000); also: nearly all actives have a fitted effect of over 55% in size
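qHTS (up to 57 uM final) was run with 24 h compound exposure of reporter cells at 37 °C. Each well was multiplexed: SteadyGlo luminescence measured ATXN2-luciferase expression after a fluorogenic Gly-Phe-AFC viability readout (25 uM final).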
ATXN viability = cell viability loss in ATXN counter-screen | S2 cells (HEK-293 line with an ATXN2-luciferase reporter) viability, CellTiter-Fluor protease fluorescence, 24 h | Potency, µM (top dose mostly 56.7 µM), most hits filed as cytotoxic | actives 0.49% (n = 400,000); also: nearly all actives have a fitted effect of over 40% in size
HT1080NT lethal = kills 2HG-producing HT-1080-NT fibrosarcoma cells | HT-1080-NT fibrosarcoma viability, CellTiter-Glo ATP luminescence, 48 h | Potency, µM (titrated, usually from 46.1 µM), actives largely listed as cytotoxic | actives 1.6% (n = 360,000) | AID 686970;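 also: NT is the 2HG producing partner of a matched IDH1 knockdown line; nearly all actives have a fitted effect of over 55% in size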
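Compounds were tested in concentration-response format on HT-1080-NT cells for 48 hours at 37 degrees C. Cell viability came from CellTiter-Glo luminescence; curves were classified by r2, response magnitude and activity.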
HT1080 IDH1KD tx = kills HT-1080 cells with IDH1 knockdown. HT-1080 IDH1 knockdown viability, ATP luminescence, 48 h. Potency, µM (top dose mostly 46.1 µM), actives largely listed as cytotoxic. actives 2% (n = 360,000)
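In this qHTS, HT-1080 cells depleted of IDH1 are exposed for 48 h at 37 °C to compound titrations. Toxicity is scored from CellTiter-Glo luminescence, with DMSO as full viability and medium alone as none.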
HepG2 tox = HepG2 cytotoxicity, counter-screen for TGF-b inhibitors | HepG2 CAGA-GFP viability, ATP luminescence, 18 h | Potency, µM (top dose mostly 46.1 µM), actives largely listed as cytotoxic | actives 0.76% (n = 410,000) | AID 588856
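HepG2 CAGA-GFP cells (1000/well, DMEM with 1% FBS) received compound, then TGF-beta at 500 pg/mL final, and were incubated 18 hours at 37 degrees C. Viability was read by CellTiter-Glo luminescence. Media-only wells were set as complete cell-killing and DMSO as no toxicity.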
TGFb SMAD3 inh = TGF-b pathway inhibition. Potency, µM (titrated, usually from 46.1 µM), most hits filed as inhibitors. HepG2 CAGA-GFP TGF-b/SMAD3 reporter, GFP fluorescence, 18 h; TGF-beta stimulated, 500 pg/mL final. actives 1.2% (n = 410,000). AID 588855; also: nearly all actives have a fitted effect of over 65% in size
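Cell-based qHTS in HEPG2 carrying a CAGA-GFP Smad reporter; compounds added before 500 pg/mL final TGF-beta, 18 h incubation at 37 degrees C, GFP fluorescence quantified per cell by imaging cytometry.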
Numbers stand for hits; [ ] = another dose, or the depositor's remark. Calls follow the shape of the dose curve; as a rule, active = well fitted curve in the direction sought with a large enough effect; inconclusive = small, poorly fitted or top-dose-only effect, or another doubt; inactive = no such curve, though single readings can be large; an effect the other way counts as inactive or inconclusive.

CC(C)S(=O)(=O)c1oc(-c2ccc(F)cc2)nc1S(=O)(=O)c1ccccc1 was read as HepG2 tox 3.2µM and TGFb SMAD3 inh 1.4µM.
Screening CC(C)(C)n1nc(Cc2cccc3ccccc23)c2c(N)ncnc21 returned ATXN2 expr inh inactive, ATXN viability inconclusive, HepG2 tox inactive and TGFb SMAD3 inh 14.1µM.
`NCc1c[nH]c(=S)n1[C@H]1CCc2c(F)cc(F)cc2C1` gave ATXN2 expr inh inactive.
`O=c1cc(N2CCOCC2)oc2c(-c3cccc4c3sc3ccccc34)cccc12` gave ATXN2 expr inh inactive.
CCc1c(C2(O)CCCCC2)[nH]c2ccc(C(F)(F)F)cc12 was read as ATXN2 expr inh inactive, HT1080NT lethal inconclusive, HT1080 IDH1KD tx inactive, HepG2 tox inactive and TGFb SMAD3 inh 11.2µM.
`CCc1c(-c2cccc(OC)c2)ncn1Cc1cccc(-c2ccccc2)c1` gave HT1080NT lethal 7.3µM and HT1080 IDH1KD tx inconclusive.
`Cc1ccc(CNC(=O)C2CCN(c3nc4ccccc4n(C)c3=O)CC2)cc1` gave ATXN2 expr inh inactive, ATXN viability inactive, HepG2 tox inactive and TGFb SMAD3 inh inactive.
For COc1ccc(C2NCCc3c2[nH]c2ccccc32)cc1COc1ccc(F)cc1 (stereo unspecified) the results were ATXN2 expr inh 28.2µM, ATXN viability 31.6µM, HT1080NT lethal inconclusive, HT1080 IDH1KD tx inconclusive, HepG2 tox 11.2µM and TGFb SMAD3 inh inconclusive.
Cc1ccccc1C(NC(=O)C1CCN(Cc2ccc(Oc3ccccc3)cc2)CC1)c1ccsc1 (stereo unspecified) was read as ATXN2 expr inh inactive, ATXN viability inactive, HT1080NT lethal 20.6µM, HT1080 IDH1KD tx inconclusive, HepG2 tox inactive and TGFb SMAD3 inh inactive.
Screening CC(=O)c1cccc(NC(=O)COC(=O)c2ccccc2OCc2cccc(Br)c2)c1 returned HT1080NT lethal inactive and HT1080 IDH1KD tx inactive.
Screening Cc1ccc(Nc2nc(N)nc(CN3CCN(Cc4ccc5c(c4)OCO5)CC3)n2)cc1Cl returned ATXN2 expr inh inactive, ATXN viability inactive, HT1080NT lethal inconclusive, HT1080 IDH1KD tx inactive, HepG2 tox 11µM and TGFb SMAD3 inh inactive.
Screening Cn1nnnc1Sc1ncnc2scc(-c3ccc4c(c3)OCO4)c12 returned ATXN2 expr inh inconclusive, ATXN viability inconclusive, HepG2 tox inactive and TGFb SMAD3 inh inconclusive.
CCn1ncc(C2=NOC(C(=O)Nc3ccc(C)cc3)C2)c1C (stereo unspecified) was read as ATXN2 expr inh inactive, ATXN viability inactive, HT1080NT lethal inactive, HT1080 IDH1KD tx inactive, HepG2 tox inactive and TGFb SMAD3 inh inactive.
For O=C(O)c1cc2c([nH]c1=O)CCCC2 the results were ATXN2 expr inh inactive, ATXN viability inactive, HT1080NT lethal inactive, HT1080 IDH1KD tx inactive, HepG2 tox inactive and TGFb SMAD3 inh inactive.
Screening COc1ccc(-c2nc(CSCC(=O)N3CCN(c4ccc(OC)cc4)CC3)c(C)o2)cc1 returned HepG2 tox inactive and TGFb SMAD3 inh inconclusive.
`CCN(CC)CCN(Cc1cc2ccc(C)cc2[nH]c1=O)C(=S)Nc1ccccc1C(=O)OC` gave ATXN2 expr inh inactive[11.3 µM], ATXN viability inactive, HT1080NT lethal inconclusive, HT1080 IDH1KD tx 18µM, HepG2 tox inactive and TGFb SMAD3 inh inactive.
For c1ccc(CC2CCN(C3=Nc4cccc5cccc3c45)CC2)cc1 the results were ATXN2 expr inh inactive, ATXN viability inactive, HT1080NT lethal inconclusive, HT1080 IDH1KD tx 21µM, HepG2 tox 13µM and TGFb SMAD3 inh inconclusive.
For COc1ccc(N(C(=O)c2ccco2)C(C(=O)NC2CCCCC2)c2cccs2)cc1OC (stereo unspecified) the results were ATXN2 expr inh inactive, ATXN viability inconclusive, HT1080NT lethal inactive, HT1080 IDH1KD tx inactive, HepG2 tox inactive and TGFb SMAD3 inh inactive.
For CN(C)CC1CC/C(=C\c2ccc(O)cc2)C1=O (stereo unspecified) the results were ATXN2 expr inh inconclusive, HT1080NT lethal inconclusive, HT1080 IDH1KD tx 5.2µM, HepG2 tox inactive and TGFb SMAD3 inh inconclusive.
For C=CCOc1ccc(CN(C)CC(O)COc2cccc3ccccc23)cc1 (stereo unspecified) the results were ATXN2 expr inh inactive, ATXN viability inactive, HT1080NT lethal inconclusive, HT1080 IDH1KD tx inconclusive, HepG2 tox 13µM and TGFb SMAD3 inh 18µM.
For CC1=CC(C)(C)Nc2ccc(OC(=O)CN3C(=O)c4ccccc4C3=O)cc21 the results were ATXN2 expr inh 28µM, HT1080NT lethal inconclusive, HT1080 IDH1KD tx inconclusive, HepG2 tox 18µM and TGFb SMAD3 inh inactive.
Screening COCCN=C1N[C@@H](c2cccc(C(F)(F)F)c2)C(C(=O)OC)=C(C)N1Cc1ccccc1 returned ATXN2 expr inh inconclusive, ATXN viability inconclusive, HT1080NT lethal inconclusive, HT1080 IDH1KD tx inactive, HepG2 tox inactive and TGFb SMAD3 inh inactive.
CCN1CCN(C(=O)c2cc(NC(=O)COC)cc3nc(-c4ccncc4)n(C)c23)CC1 was read as ATXN viability inactive.
For Cc1ccc(C(=O)Nc2ccc3nc(SCC(=O)N4CCCc5ccccc54)sc3c2)cc1 the results were HepG2 tox inactive and TGFb SMAD3 inh inactive.
CCCCC[n+]1ccn(C2=C([O-])c3ccccc3C(=O)/C2=N\S(=O)(=O)c2ccc(Br)cc2)c1 was read as ATXN viability inactive, HT1080NT lethal inactive, HT1080 IDH1KD tx inactive, HepG2 tox 4µM and TGFb SMAD3 inh 1.6µM.
`Cc1ccccc1NC(=O)COC(=O)c1cccc(S(=O)(=O)N2CCCCC2)c1` gave ATXN2 expr inh inactive, ATXN viability inactive, HT1080NT lethal inactive, HT1080 IDH1KD tx inactive, HepG2 tox inactive and TGFb SMAD3 inh inactive.
O=C(Cn1cc(S(=O)(=O)N2CCN(c3ccccc3F)CC2)c2ccccc2c1=O)Nc1ccc(F)cc1Cl was read as ATXN2 expr inh inactive, ATXN viability inactive, HepG2 tox inactive and TGFb SMAD3 inh inactive.
CCOC(=O)COc1ccc(F)cc1C(=O)c1ccn2nc(-c3ccc(Cl)cc3)cc2n1 was read as ATXN2 expr inh inactive, ATXN viability inactive, HepG2 tox inactive and TGFb SMAD3 inh inactive.
For Cc1ccc(S(=O)(=O)Cc2cc(F)c([N+](=O)[O-])cc2[N+](=O)[O-])cc1 the results were ATXN2 expr inh inconclusive, ATXN viability inconclusive, HT1080NT lethal 2.9µM, HT1080 IDH1KD tx 6.5µM, HepG2 tox inactive and TGFb SMAD3 inh inconclusive.
For Cc1cc(C)c(C)c(OCCNCc2ccccc2)c1 the results were ATXN2 expr inh inactive, ATXN viability inconclusive, HT1080NT lethal inconclusive, HT1080 IDH1KD tx 15µM, HepG2 tox inactive and TGFb SMAD3 inh inactive.
